High-throughput results (PubChem BioAssay)
Hits are enriched below; roughly 21% of the tested compounds scored in any of these assays.
IL-1B inflam inh: inflammasome signaling inhibition, IL-1 beta readout. AID 743279. THP-1 LPS/ATP IL-1B secretion, AlphaLISA, 16 h; stronger effect = lower value. activity change, % at 57.5 µM. hit rate 4.7% among 360,000; in the data active = activity change below about -50%; inconclusive = mostly about -30% to -49%; also: % is scaled to controls: 0 for no effect and ±100 for the full control effect
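THP-1 cells pretreated 1 hr with compounds (up to 57.5 uM final), then stimulated with LPS (250 ng/mL final) plus ATP (1.25 mM final); secreted IL-1B measured by AlphaLISA after 16 hr, decreased signal indicating inhibition.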
TDP1 cell noCPT: qHTS for Inhibitors of human tyrosyl-DNA phosphodiesterase 1 (TDP1): qHTS in cells in absence of CPT; DT40 Tdp1-/- hTDP1 cells, no CPT, ATP luminescence, 48 h; Potency, µM (highest dose often 46.2 µM), without a hit: top-dose activity change, negative = growth inhibition, most hits filed as inhibitors; hit rate 15% among 420,000; AID 686978, 2013; also: potency is read from the fitted curve at half-maximal effect; % is scaled to controls: 0 for no effect and ±100 for the full control effect; nearly all actives have a fitted effect of over 55% in size
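Cells were dispensed at 400 per well, compounds added by pin tool, plates incubated ≥48 hr at 37 °C, then CellTiter-Glo added for 30 min at room temperature before luminescence reading. Line: DT40 Tdp1-/- complemented with hTDP1; camptothecin omitted.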
TDP1 cell CPT: DT40-hTDP1 cell growth loss with CPT; chicken DT40 Tdp1-/-;hTDP1 cells + 20 nM CPT, ATP luminescence, 48 h; Potency, µM (top dose mostly 46.2 µM), for inactives: at the top dose activity change, negative = growth inhibition, actives largely listed as inhibitors; hit rate 12% among 420,000; AID 686979; also: potency is read from the fitted curve at half-maximal effect; % is scaled to controls: 0 for no effect and ±100 for the full control effect; nearly all actives have a fitted effect of over 55% in size
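Chicken DT40 Tdp1-/- cells stably complemented with human TDP1 were seeded at 400 cells/well in medium containing 20 nM camptothecin, exposed to pin-transferred compounds, and grown at 37 °C for at least 48 hr. Viability was read as ATP luminescence.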
DRD3 antagonist: antagonists of human D3 dopamine receptor; D3R cells, DiscoveRx beta-arrestin luminescence, antagonist mode; stronger effect = lower value; max response, negative = inhibition, %; hit rate 2.5% among 360,000; AID 652054; in the data active = max response below about -50%; inconclusive = no clear call, values can overlap the other calls; also: % is scaled to controls: 0 for no effect and ±100 for the full control effect
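Cells plated overnight at 1500 cells/well, then exposed to library compounds with dopamine controls for 90 minutes at 37 degrees C. DiscoveRx reagent added for 30–60 minutes at room temperature; luminescence read, quantitative HTS format.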
DRD3 agonist: agonists of human D3 dopamine receptor | max activation, % | P35462 | D3R DiscoveRx beta-arrestin cells, luminescence, 90 min | hit rate 0.58% among 410,000; in the data active = max activation above about 30%; also: 0% is about no effect
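Agonist mode: compounds and dopamine controls were applied to plated cells for 90 min at 37 degrees C after an overnight attachment at 1500 cells/well. Luminescent read-out followed 30 - 60 minutes at room temperature with DiscoveRx detection reagent.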
ClpP mod: qHTS Assay for Activators of ClpP; purified B. subtilis ClpP, FRET peptide cleavage, 20 min; hit rate 1.9% among 340,000; AID 651965, 2013; Potency, µM (series often up to 57.5 µM), inactives show at the top dose activity change, negative = active; active = well fitted falling curve with a large enough effect; inconclusive = small, poorly fitted or top-dose-only effect; inactive = no such curve, though single readings can be large or run the other way; also: potency is read from the fitted curve at half-maximal effect; the source files actives as falling curves though it sought activators and does not explain the sign; nearly all actives have a fitted effect of over 65% in size
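FRET quenching reversal measured ClpP activation: 10 microg/mL B. subtilis ClpP at pH 8 with the FRET-FV decapeptide, read at 430 nm after 320 nm excitation. The 20-min minus 0-min signal was scaled between DMSO/no-enzyme wells and ADEP (5.8 microM final).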
Starred values were filed as active, the others as inactive; ? = inconclusive; . = no result given; [ ] = remark or other dose. Unless noted, calls follow the shape of the dose curve; as a rule, active = well fitted inhibition curve with a large enough effect; inconclusive = small, poorly fitted or top-dose-only effect; inactive = flat fitted curve, though single readings scatter.

SMILES	IL-1B inflam inh	TDP1 cell noCPT	TDP1 cell CPT	DRD3 antagonist	DRD3 agonist	ClpP mod
O=C(CSc1ccc([N+](=O)[O-])cc1)Nc1cccc(S(=O)(=O)Nc2ccccc2F)c1	18	?	9.2µM*	-2	1	.
Cc1nn(C)c(Sc2ccccc2N)c1[N+](=O)[O-]	16	?	?	17	2	0%
CC(=O)c1cccc(NC(=O)c2cccc3c(-c4cccc(C(N)=O)c4)coc23)c1	0	12µM*	9.2µM*	190	7	70%
COCCN1CCc2nc(SCC(=O)Nc3ccc(C)c(Cl)c3)[nH]c(=O)c2C1	.	-29%	0%	.	-4	-3%
CC(=O)Nc1ccc(S(=O)(=O)Nc2nc3ccccc3nc2Nc2cccc(S(N)(=O)=O)c2)cc1	6	-1%	-5%	5	2	.
O=C(CSc1nnc(NC(=O)NC2CCCCC2)s1)Nc1ccccc1F	.	?	?	.	-5	-1%
Oc1ccc(CN2CCN(Cc3ccccc3)CC2)c2cccnc12	98	?	21µM*	-58*	-16	-1%
COc1ccc(OC2C(=O)N(Cc3ccc(F)cc3)C2c2ccc(OC)c(OC)c2)cc1 (centres undefined)	?	-12%	29µM*	-14	-11	-1%
CCOC(=O)C1(N(CC)CC)Sc2cc(C)ccc2NC1=O (centres undefined)	35	18µM*	16µM*	-9	-10	1%
CCn1c(SCc2ccc(C(=O)Nc3cc(C)cc(C)c3)cc2)nnc1-c1ccncc1	-65*	?	?	2	-3	0%
CCOC(=O)c1[nH]c2ccc(C)cc2c1NC(=O)CN1CCCCC1	-12	?	-27%	-10	-24	32µM*
CSc1nc(NCC(C)O)c2c3c(sc2n1)CN(C)CC3 (centres undefined)	-23	-3%	0%	29	-2	4%
COC(=O)C1=C(C(=O)c2ccccc2)C(c2ccc(OC)c(OC)c2)Nc2nnnn21 (centres undefined)	15	1%	8%	-75*	-4	0%
Cn1cc(-c2nnc(-c3ccccc3)o2)c2ccccc21	0	?	-19%	12	6	14µM*
Cc1c(Cl)cccc1-n1nc(C)c2c(C(=O)NCc3ccccc3)cc(C3CC3)nc21	.	-10%	-19%	.	-3	13µM*
CC1CCN(C(=O)c2cnn(-c3ccc(Cl)cc3)c2C2CCN(C(=O)OC(C)(C)C)CC2)CC1	.	-9%	3%	.	0	-2%
Cn1ccnc1C(OC(=O)c1ccccc1)C(F)(F)F (centres undefined)	17	?	?	10	6	3%
Cc1ccc(NC(=O)c2ccc3c(c2)C(=O)N(c2cc(C)ccc2C)C3=O)nc1	0	-11%	?	9	-5	1%
Cc1nc(NC(=O)C(C)(C)C)sc1-c1csc(N)n1	-12	23µM*	?	0	-5	-4%
O=C(c1ccc(F)cc1)C1CCN(C(=O)c2c(F)cccc2F)CC1	-25	-17%	15%	-16	-23	.
Cc1ccc(Nc2cc(C)nc(NCc3ccccc3)n2)cc1	-229*	2.6µM*	2.6µM*	-15	-7	.
CCCCCC(=O)N1C[C@@H](O)[C@H](n2cc(COC(=O)c3ccccc3)nn2)C[C@@H]1c1ccccc1	2	?	?	10	4	0%
Cc1nn(Cc2ccccc2)c(C)c1C(=O)OCC(=O)c1cc(C)n(CC(F)(F)F)c1C	0	26µM*	26µM*	-14	-8	9%
CCCCNC(=O)C[C@@H]1C[C@@]2(C(=O)OC)CCCCC=C2N(Cc2ccc3c(c2)OCO3)C1=O	-61*	?	?	5	-1	3%
CS(=O)(=O)N(Cc1nc(-c2ccc(F)cc2)no1)c1ccccc1Cl	?	?	18µM*	6	-14	0%
SMILES	IL-1B inflam inh	TDP1 cell noCPT	TDP1 cell CPT	DRD3 antagonist	DRD3 agonist	ClpP mod
CC(=O)N(c1ccc2oc(=O)sc2c1)S(=O)(=O)c1cccc2cccnc12	1	?	?	-29	-2	.
S=C(NCCCN1CCOCC1)Nc1ccc(Cl)c(Cl)c1	14	-15%	-1%	-6	4	-1%
COc1ccc(NC(=O)CN(C)C(=O)c2cn(-c3ccccc3)nc2-c2ccc(F)cc2)cc1	-53*	?	?	16	8	-2%
CC(C)(C)OC(=O)C[C@@H]1C/C=C\C[C@H](CC(=O)N(CCO)Cc2ccccc2)C(=O)N[C@H](Cc2ccccc2)COC1=O	-19	23µM*	?	0	21	-1%
COc1ccccc1-c1ccc2ncnc(N3CCNCC3)c2c1	.	14%	?	.	.	.
COc1ccc2c(c1)C(=O)Cc1ccccc1O2	-11	21µM*	-9%	-14	-17	.
O=C(c1cnsn1)N1CCC(CO)(Cc2cccc(F)c2)CC1	-10	-24%	4%	1	13	.
Cc1cc2c(cc1C)N[C@]1(C[C@H]3CCCC(=O)N4CC[C@@H](C1)[C@@H]34)C(=NCc1ccccc1)N2	.	11µM*	11µM*	.	.	2%
Cc1ccc(S(=O)(=O)Nc2ccsc2C#N)cc1	-6	12%	-5%	1	-1	-4%
Cc1ccc2nc(NC(=O)C3CCCN(S(=O)(=O)c4cccnc4)C3)sc2c1 (centres undefined)	-12	16µM*	23µM*	-26	1	-1%
COCCNC(=O)c1cccc(NC(=O)C2=C(C)OCCS2)c1	0	-9%	11%	4	7	.
N#Cc1c(N2CCOCC2)nc(N2CCCCC2)c2c1CCN(C1CCCCC1)C2	-3	?	?	47	-14	-12%
Cc1cccc(CS(=O)(=O)Cc2ccc(C(=O)NCc3ccc(F)cc3)o2)c1	.	?	21µM*	.	5	0%
COc1ccccc1C(=O)NC1(C(F)(F)F)C(=O)Nc2c1c(=O)[nH]c(=O)n2CCc1ccccc1 (centres undefined)	.	-11%	-8%	.	-6	1%
C=CCNC(=S)N1CCC(C(=O)c2ccc(OC)cc2)CC1	16	?	?	3	1	0%
C[C@@H](NC(=O)[C@H]1O[C@@H](n2cnc3c(N)ncnc32)[C@H](O)[C@@H]1O)c1cccc2ccccc12	?	-12%	-20%	-25	-8	0%
C/C(=C\C(=O)c1ccc(Cl)s1)N(C)C	-4	8%	0%	8	-4	0%
